Data from article PMC11062922 (Nature Chemical Biology, 2023).
Like-named read-outs stand apart in the source and are kept apart here.

Assays:
Conditions in all cases: read-out: apparent Kd, n = 1
PAK4 = tested on: PAK4
PHKG2 = tested on: PHKG2
PKN1 = tested on: PKN1
[1] = compound concentrations:100 nM and 1000 nM (sheet 'Lestaurtinib' of Supplementary Table 1),run:Lestaurtinib_02766_R2,Plate:MR027
[2] = compound concentrations:100 nM and 1000 nM (sheet 'Lestaurtinib' of Supplementary Table 1),run:Lestaurtinib_02768_R1,Plate:MR028
[3] = compound concentrations:100 nM and 1000 nM (sheet 'Lestaurtinib' of Supplementary Table 1),run:Lestaurtinib_02795_R1,Plate:MR022
[4] = compound concentrations:100 nM and 1000 nM (sheet 'Lestaurtinib' of Supplementary Table 1),run:Lestaurtinib_02795_R3,Plate:MR022
[5] = compound concentrations:100 nM and 1000 nM (sheet 'Lestaurtinib' of Supplementary Table 1),run:Lestaurtinib_02896_R3,Plate:MR030
[6] = compound concentrations:100 nM and 1000 nM (sheet 'Lestaurtinib' of Supplementary Table 1),run:Lestaurtinib_03172_R1,Plate:MR031
[7] = compound concentrations:100 nM and 1000 nM (sheet 'Lestaurtinib' of Supplementary Table 1),run:Lestaurtinib_03172_R3,Plate:MR031
[8] = compound concentrations:100 nM and 1000 nM (sheet 'Lestaurtinib' of Supplementary Table 1),run:Lestaurtinib_03252_R1,Plate:MR032
[9] = compound concentrations:100 nM and 1000 nM (sheet 'Lestaurtinib' of Supplementary Table 1),run:Lestaurtinib_03252_R2,Plate:MR032
[10] = compound concentrations:100 nM and 1000 nM (sheet 'Lestaurtinib' of Supplementary Table 1),run:Lestaurtinib_03260_R1,Plate:MR033
[11] = compound concentrations:100 nM and 1000 nM (sheet 'Lestaurtinib' of Supplementary Table 1),run:Lestaurtinib_03260_R2,Plate:MR033
[12] = compound concentrations:100 nM and 1000 nM (sheet 'Lestaurtinib' of Supplementary Table 1),run:Lestaurtinib_02339_R1,Plate:MR001
[13] = compound concentrations:100 nM and 1000 nM (sheet 'Lestaurtinib' of Supplementary Table 1),run:Lestaurtinib_02339_R2,Plate:MR001
[14] = compound concentrations:100 nM and 1000 nM (sheet 'Lestaurtinib' of Supplementary Table 1),run:Lestaurtinib_02364_R1,Plate:MR002

Q: Which results are given for Lestaurtinib?
A: potency estimated from few doses (PAK4; [1]): 23.7 nM; potency estimated from few doses (PAK4; [2]): 35.4 nM; potency estimated from few doses (PAK4; compound concentrations:100 nM and 1000 nM (sheet 'Lestaurtinib' of Supplementary Table 1),run:Lestaurtinib_02768_R2,Plate:MR028): 29.5 nM; potency estimated from few doses (PAK4; compound concentrations:100 nM and 1000 nM (sheet 'Lestaurtinib' of Supplementary Table 1),run:Lestaurtinib_02768_R3,Plate:MR028): 32.7 nM; potency estimated from few doses (PAK4; [3]): 35.1 nM; potency estimated from few doses (PAK4; compound concentrations:100 nM and 1000 nM (sheet 'Lestaurtinib' of Supplementary Table 1),run:Lestaurtinib_02795_R2,Plate:MR022): 29.7 nM; potency estimated from few doses (PAK4; [4]): 113 nM; potency estimated from few doses (PAK4; compound concentrations:100 nM and 1000 nM (sheet 'Lestaurtinib' of Supplementary Table 1),run:Lestaurtinib_02802_R3,Plate:MR029): 24.8 nM; potency estimated from few doses (PAK4; compound concentrations:100 nM and 1000 nM (sheet 'Lestaurtinib' of Supplementary Table 1),run:Lestaurtinib_02896_R1,Plate:MR030): 35.9 nM; potency estimated from few doses (PAK4; compound concentrations:100 nM and 1000 nM (sheet 'Lestaurtinib' of Supplementary Table 1),run:Lestaurtinib_02896_R2,Plate:MR030): 30.1 nM; potency estimated from few doses (PAK4; [5]): 36.2 nM; potency estimated from few doses (PAK4; [6]): 32.7 nM; potency estimated from few doses (PAK4; compound concentrations:100 nM and 1000 nM (sheet 'Lestaurtinib' of Supplementary Table 1),run:Lestaurtinib_03172_R2,Plate:MR031): 29.6 nM; potency estimated from few doses (PAK4; [7]): 26.1 nM; potency estimated from few doses (PAK4; [8]): 43.4 nM; potency estimated from few doses (PAK4; [9]): 25.3 nM; potency estimated from few doses (PAK4; [10]): 48.6 nM; potency estimated from few doses (PAK4; [11]): 48 nM; potency estimated from few doses (PHKG2; [12]): 838 nM; potency estimated from few doses (PHKG2; [13]): 142 nM; potency estimated from few doses (PHKG2; compound concentrations:100 nM and 1000 nM (sheet 'Lestaurtinib' of Supplementary Table 1),run:Lestaurtinib_02339_R3,Plate:MR001): 275 nM; potency estimated from few doses (PHKG2; [14]): 462 nM; potency estimated from few doses (PHKG2; compound concentrations:100 nM and 1000 nM (sheet 'Lestaurtinib' of Supplementary Table 1),run:Lestaurtinib_02364_R2,Plate:MR002): 360 nM; potency estimated from few doses (PHKG2; compound concentrations:100 nM and 1000 nM (sheet 'Lestaurtinib' of Supplementary Table 1),run:Lestaurtinib_02364_R3,Plate:MR002): 574 nM; potency estimated from few doses (PHKG2; compound concentrations:100 nM and 1000 nM (sheet 'Lestaurtinib' of Supplementary Table 1),run:Lestaurtinib_02367_R1,Plate:MR003): 323 nM; potency estimated from few doses (PHKG2; compound concentrations:100 nM and 1000 nM (sheet 'Lestaurtinib' of Supplementary Table 1),run:Lestaurtinib_02367_R3,Plate:MR003): 356 nM; potency estimated from few doses (PHKG2; compound concentrations:100 nM and 1000 nM (sheet 'Lestaurtinib' of Supplementary Table 1),run:Lestaurtinib_02381_R1,Plate:MR004): 137 nM; potency estimated from few doses (PHKG2; compound concentrations:100 nM and 1000 nM (sheet 'Lestaurtinib' of Supplementary Table 1),run:Lestaurtinib_02381_R2,Plate:MR004): 197 nM; potency estimated from few doses (PHKG2; compound concentrations:100 nM and 1000 nM (sheet 'Lestaurtinib' of Supplementary Table 1),run:Lestaurtinib_02381_R3,Plate:MR004): 144 nM; potency estimated from few doses (PHKG2; compound concentrations:100 nM and 1000 nM (sheet 'Lestaurtinib' of Supplementary Table 1),run:Lestaurtinib_02422_R1,Plate:MR006): 213 nM; potency estimated from few doses (PHKG2; compound concentrations:100 nM and 1000 nM (sheet 'Lestaurtinib' of Supplementary Table 1),run:Lestaurtinib_02422_R2,Plate:MR006): 55.3 nM; potency estimated from few doses (PHKG2; compound concentrations:100 nM and 1000 nM (sheet 'Lestaurtinib' of Supplementary Table 1),run:Lestaurtinib_02437_R1,Plate:MR007): 135 nM; potency estimated from few doses (PHKG2; compound concentrations:100 nM and 1000 nM (sheet 'Lestaurtinib' of Supplementary Table 1),run:Lestaurtinib_02443_R1,Plate:MR009): 170 nM; potency estimated from few doses (PHKG2; compound concentrations:100 nM and 1000 nM (sheet 'Lestaurtinib' of Supplementary Table 1),run:Lestaurtinib_02443_R2,Plate:MR009): 193 nM; potency estimated from few doses (PHKG2; compound concentrations:100 nM and 1000 nM (sheet 'Lestaurtinib' of Supplementary Table 1),run:Lestaurtinib_02443_R3,Plate:MR009): 99.2 nM; potency estimated from few doses (PHKG2; compound concentrations:100 nM and 1000 nM (sheet 'Lestaurtinib' of Supplementary Table 1),run:Lestaurtinib_02473_R1,Plate:MR010): 310 nM; potency estimated from few doses (PHKG2; compound concentrations:100 nM and 1000 nM (sheet 'Lestaurtinib' of Supplementary Table 1),run:Lestaurtinib_02473_R2,Plate:MR010): 228 nM; potency estimated from few doses (PHKG2; compound concentrations:100 nM and 1000 nM (sheet 'Lestaurtinib' of Supplementary Table 1),run:Lestaurtinib_02473_R3,Plate:MR010): 159 nM; potency estimated from few doses (PHKG2; compound concentrations:100 nM and 1000 nM (sheet 'Lestaurtinib' of Supplementary Table 1),run:Lestaurtinib_02482_R1,Plate:MR011): 197 nM; potency estimated from few doses (PHKG2; compound concentrations:100 nM and 1000 nM (sheet 'Lestaurtinib' of Supplementary Table 1),run:Lestaurtinib_02482_R2,Plate:MR011): 501 nM; potency estimated from few doses (PHKG2; compound concentrations:100 nM and 1000 nM (sheet 'Lestaurtinib' of Supplementary Table 1),run:Lestaurtinib_02482_R3,Plate:MR011): 248 nM; potency estimated from few doses (PHKG2; compound concentrations:100 nM and 1000 nM (sheet 'Lestaurtinib' of Supplementary Table 1),run:Lestaurtinib_02496_R1,Plate:MR013): 115 nM; potency estimated from few doses (PHKG2; compound concentrations:100 nM and 1000 nM (sheet 'Lestaurtinib' of Supplementary Table 1),run:Lestaurtinib_02496_R2,Plate:MR013): 362 nM; potency estimated from few doses (PHKG2; compound concentrations:100 nM and 1000 nM (sheet 'Lestaurtinib' of Supplementary Table 1),run:Lestaurtinib_02496_R3,Plate:MR013): 182 nM; potency estimated from few doses (PHKG2; compound concentrations:100 nM and 1000 nM (sheet 'Lestaurtinib' of Supplementary Table 1),run:Lestaurtinib_02566_R1,Plate:MR014): 309 nM; potency estimated from few doses (PHKG2; compound concentrations:100 nM and 1000 nM (sheet 'Lestaurtinib' of Supplementary Table 1),run:Lestaurtinib_02566_R2,Plate:MR014): 151 nM; potency estimated from few doses (PHKG2; compound concentrations:100 nM and 1000 nM (sheet 'Lestaurtinib' of Supplementary Table 1),run:Lestaurtinib_02566_R3,Plate:MR014): 182 nM; potency estimated from few doses (PHKG2; compound concentrations:100 nM and 1000 nM (sheet 'Lestaurtinib' of Supplementary Table 1),run:Lestaurtinib_02572_R1,Plate:MR015): 92 nM; potency estimated from few doses (PHKG2; compound concentrations:100 nM and 1000 nM (sheet 'Lestaurtinib' of Supplementary Table 1),run:Lestaurtinib_02572_R2,Plate:MR015): 444 nM; potency estimated from few doses (PHKG2; compound concentrations:100 nM and 1000 nM (sheet 'Lestaurtinib' of Supplementary Table 1),run:Lestaurtinib_02584_R1,Plate:MR017): 215 nM; potency estimated from few doses (PHKG2; compound concentrations:100 nM and 1000 nM (sheet 'Lestaurtinib' of Supplementary Table 1),run:Lestaurtinib_02584_R2,Plate:MR017): 239 nM; potency estimated from few doses (PHKG2; compound concentrations:100 nM and 1000 nM (sheet 'Lestaurtinib' of Supplementary Table 1),run:Lestaurtinib_02606_R1,Plate:MR019): 197 nM; potency estimated from few doses (PHKG2; compound concentrations:100 nM and 1000 nM (sheet 'Lestaurtinib' of Supplementary Table 1),run:Lestaurtinib_02606_R2,Plate:MR019): 175 nM; potency estimated from few doses (PHKG2; compound concentrations:100 nM and 1000 nM (sheet 'Lestaurtinib' of Supplementary Table 1),run:Lestaurtinib_02606_R3,Plate:MR019): 636 nM; potency estimated from few doses (PHKG2; compound concentrations:100 nM and 1000 nM (sheet 'Lestaurtinib' of Supplementary Table 1),run:Lestaurtinib_02624_R1,Plate:MR020): 390 nM; potency estimated from few doses (PHKG2; compound concentrations:100 nM and 1000 nM (sheet 'Lestaurtinib' of Supplementary Table 1),run:Lestaurtinib_02624_R3,Plate:MR020): 244 nM; potency estimated from few doses (PHKG2; compound concentrations:100 nM and 1000 nM (sheet 'Lestaurtinib' of Supplementary Table 1),run:Lestaurtinib_02724_R1,Plate:MR021): 270 nM; potency estimated from few doses (PHKG2; compound concentrations:100 nM and 1000 nM (sheet 'Lestaurtinib' of Supplementary Table 1),run:Lestaurtinib_02724_R2,Plate:MR021): 239 nM; potency estimated from few doses (PHKG2; compound concentrations:100 nM and 1000 nM (sheet 'Lestaurtinib' of Supplementary Table 1),run:Lestaurtinib_02724_R3,Plate:MR021): 180 nM; potency estimated from few doses (PHKG2; compound concentrations:100 nM and 1000 nM (sheet 'Lestaurtinib' of Supplementary Table 1),run:Lestaurtinib_02741_R1,Plate:MR023): 372 nM; potency estimated from few doses (PHKG2; compound concentrations:100 nM and 1000 nM (sheet 'Lestaurtinib' of Supplementary Table 1),run:Lestaurtinib_02741_R2,Plate:MR023): 355 nM; potency estimated from few doses (PHKG2; compound concentrations:100 nM and 1000 nM (sheet 'Lestaurtinib' of Supplementary Table 1),run:Lestaurtinib_02741_R3,Plate:MR023): 301 nM; potency estimated from few doses (PHKG2; compound concentrations:100 nM and 1000 nM (sheet 'Lestaurtinib' of Supplementary Table 1),run:Lestaurtinib_02748_R1,Plate:MR024): 208 nM; potency estimated from few doses (PHKG2; compound concentrations:100 nM and 1000 nM (sheet 'Lestaurtinib' of Supplementary Table 1),run:Lestaurtinib_02748_R3,Plate:MR024): 211 nM; potency estimated from few doses (PHKG2; compound concentrations:100 nM and 1000 nM (sheet 'Lestaurtinib' of Supplementary Table 1),run:Lestaurtinib_02765_R1,Plate:MR026): 637 nM; potency estimated from few doses (PHKG2; compound concentrations:100 nM and 1000 nM (sheet 'Lestaurtinib' of Supplementary Table 1),run:Lestaurtinib_02765_R2,Plate:MR026): 849 nM; potency estimated from few doses (PHKG2; compound concentrations:100 nM and 1000 nM (sheet 'Lestaurtinib' of Supplementary Table 1),run:Lestaurtinib_02765_R3,Plate:MR026): 487 nM; potency estimated from few doses (PHKG2; compound concentrations:100 nM and 1000 nM (sheet 'Lestaurtinib' of Supplementary Table 1),run:Lestaurtinib_02766_R1,Plate:MR027): 440 nM; potency estimated from few doses (PHKG2; [1]): 170 nM; potency estimated from few doses (PHKG2; [2]): 124 nM; potency estimated from few doses (PHKG2; [3]): 217 nM; potency estimated from few doses (PHKG2; [4]): 347 nM; potency estimated from few doses (PHKG2; compound concentrations:100 nM and 1000 nM (sheet 'Lestaurtinib' of Supplementary Table 1),run:Lestaurtinib_02802_R2,Plate:MR029): 197 nM; potency estimated from few doses (PHKG2; [5]): 250 nM; potency estimated from few doses (PHKG2; [6]): 153 nM; potency estimated from few doses (PHKG2; [7]): 213 nM; potency estimated from few doses (PHKG2; [8]): 635 nM; potency estimated from few doses (PHKG2; [9]): 91.1 nM; potency estimated from few doses (PHKG2; [10]): 321 nM; potency estimated from few doses (PHKG2; [11]): 323 nM; potency estimated from few doses (PHKG2; compound concentrations:100 nM and 1000 nM (sheet 'Lestaurtinib' of Supplementary Table 1),run:Lestaurtinib_03260_R3,Plate:MR033): 212 nM; potency estimated from few doses (PKN1; [12]): 424 nM; potency estimated from few doses (PKN1; [13]): 316 nM; potency estimated from few doses (PKN1; [14]): 497 nM
